{"source": "PubChem BioAssay AID977610", "origin": "cited, not measured here", "assay": "PubChem AID 977610", "details": "PDB protein-ligand complexes, literature Ki", "note": "About 3,600 (100%) of roughly 3,600 compounds were called active. The limit is not given here; nearly all actives have Ki up to about 18000 µM. The set was probably picked from earlier hits. Some of the results follow. Square brackets hold non-standard residues; d marks the D form. Peptide text beside a SMILES is read from it. Orn(CH(NH2)2) = NC(N)NCCC[C@H](N)C(=O)O"}
{"smiles": "CC(C)C[C@H](NC(=O)[C@H](Cc1ccccc1)NC(=O)[C@H](CO)NC(=O)[C@H](CCCNC(N)N)NC(=O)[C@@H]1CCCN1)C(=O)N[C@H](C(=O)O)C(C)C", "note": "(H-P[Orn(CH(NH2)2)]SFLV-OH)", "values": [{"measurement": "Ki", "setting": "protein: LSD1-CoREST complex, PDB entry 3zmt", "value": "28.4 µM (active)"}]}
{"smiles": "C[C@H](NC(=O)[C@H](C)NC(=O)[C@H](Cc1ccccc1)NC(=O)[C@H](CO)NC(=O)[C@H](CCCNC(N)N)NC(=O)[C@@H]1CCCN1)C(=O)O", "note": "(H-P[Orn(CH(NH2)2)]SFAA-OH)", "values": [{"measurement": "Ki", "setting": "protein: LSD1-CoREST complex, PDB entry 3zn0", "value": "10.7 µM (active)"}]}
{"smiles": "CC(C)C[C@H](NC(=O)[C@H](CCCNC(N)N)NC(=O)[C@@H]1CCCN1)C(=O)N[C@@H](Cc1ccc(O)cc1)C(=O)N[C@@H](CC(C)C)C(=O)N[C@H](C(=O)O)C(C)C", "note": "(H-P[Orn(CH(NH2)2)]LYLV-OH)", "values": [{"measurement": "Ki", "setting": "protein: LSD1-CoREST complex, PDB entry 3zn1", "value": "29.1 µM (active)"}]}
{"smiles": "CC(C)[C@H](NC(=O)[C@H](C)NC(=O)[C@H](Cc1ccccc1)NC(=O)[C@H](CO)NC(=O)[C@H](CCCNC(N)N)NC(=O)[C@@H]1CCCN1)C(=O)O", "note": "(H-P[Orn(CH(NH2)2)]SFAV-OH)", "values": [{"measurement": "Ki", "setting": "protein: LSD1-CoREST complex, PDB entry 3zmz", "value": "18 µM (active)"}]}
{"smiles": "CCCCCC[C@H]([C@H](C)O)n1cnc2c(N)ncnc21", "values": [{"measurement": "Ki", "setting": "protein: Bos taurus Adenosine deaminase (ADA), PDB entry 2z7g", "value": "0.00113 µM (active)"}]}
{"smiles": "COC(=O)N[C@H](C(=O)NN(CCC[C@@]1(O)Cc2ccc(cc2)C/C=C\\CNC(=O)[C@H](C(C)C)NC1=O)Cc1ccc(-c2cccnc2)cc1)C(C)(C)C", "values": [{"measurement": "Ki", "setting": "protein: HIV-1 protease, PDB entry 4cpt", "value": "0.02 µM (active)"}]}
{"smiles": "COC(=O)N[C@H](C(=O)NN(CCC[C@@]1(O)Cc2ccc(cc2)C/C=C\\CNC(=O)[C@H](C(C)C)NC1=O)Cc1ccc(-c2ccncc2)cc1)C(C)(C)C", "values": [{"measurement": "Ki", "setting": "protein: HIV-1 protease, PDB entry 4cps", "value": "0.0054 µM (active)"}]}
{"smiles": "COC(=O)N[C@H](C(=O)NN(CCC[C@@]1(O)Cc2ccc(cc2)C/C=C\\CNC(=O)[C@H](C(C)C)NC1=O)Cc1ccc([C@H]2C=CCS2)cc1)C(C)(C)C", "values": [{"measurement": "Ki", "setting": "protein: HIV-1 protease, PDB entry 4cpx", "value": "0.017 µM (active)"}]}
{"smiles": "Cc1ccc(C(=O)NC(=O)N[C@@H]2O[C@H](CO)[C@@H](O)[C@H](O)[C@H]2O)cc1", "values": [{"measurement": "Ki", "setting": "protein: Oryctolagus cuniculus Glycogen Phosphorylase, PDB entry 2qlm", "value": "2.3 µM (active)"}]}
{"smiles": "CC(C)c1ccc(CCC(=O)N[C@@H]2O[C@H](CO)[C@@H](O)[C@H](O)[C@H]2O)cc1", "values": [{"measurement": "Ki", "setting": "protein: Glycogen phosphorylase, muscle form, PDB entry 4mic", "value": "4.98 µM (active)"}]}
{"smiles": "O=C(CCc1ccc(-c2ccccc2)cc1)N[C@@H]1O[C@H](CO)[C@@H](O)[C@H](O)[C@H]1O", "values": [{"measurement": "Ki", "setting": "protein: Glycogen phosphorylase, muscle form, PDB entry 4mhs", "value": "5.14 µM (active)"}]}
{"smiles": "CC(C)c1ccc(C[C@@H](C)C(=O)N[C@@H]2O[C@H](CO)[C@@H](O)[C@H](O)[C@H]2O)cc1", "values": [{"measurement": "Ki", "setting": "protein: Glycogen phosphorylase, muscle form, PDB entry 4mi3", "value": "75.3 µM (active)"}]}
{"smiles": "CC[B]O", "values": [{"measurement": "Ki", "setting": "protein: pure Acyl-homoserine lactone acylase PvdQ, PDB entry 4wks", "value": "2000 µM (active)"}]}
{"smiles": "Cc1nn(C)cc1-c1ccn[nH]1", "values": [{"measurement": "Ki", "setting": "protein: Catechol O-methyltransferase COMT, PDB entry 4p58", "value": "25 µM (active)"}]}
{"smiles": "CC(C)S[C@@H]1O[C@H](CO)[C@H](O)[C@H](O)[C@H]1O", "values": [{"measurement": "Ki", "setting": "protein: Putative lipoprotein BT2192, PDB entry 4oue", "value": "500 µM (active)"}]}
{"smiles": "NCC1CCC(C(=O)N[C@@H](Cc2ccccc2)c2ncc(-c3ccc(C(N)=O)cc3)[nH]2)CC1", "note": "(stereo not given in full)", "values": [{"measurement": "Ki", "setting": "protein: Coagulation factor XI FXIa, PDB entry 4ty6", "value": "0.03 µM (active)"}]}
{"smiles": "NCC1CCC(C(=O)N[C@@H](Cc2ccccc2)c2nc(-c3ccc4c(N)n[nH]c4c3)c(Cl)[nH]2)CC1", "note": "(stereo not given in full)", "values": [{"measurement": "Ki", "setting": "protein: Coagulation factor XI FXIa, PDB entry 4ty7", "value": "0.0003 µM (active)"}]}
{"smiles": "N#CCC(=O)N1CCC[C@@H](n2[nH]nc3cnc4nccc4c32)C1", "values": [{"measurement": "Ki", "setting": "protein: Tyrosine-protein kinase JAK1, PDB entry 4i5c", "value": "0.0015 µM (active)"}]}
{"smiles": "O=C(O)C(=O)Nc1ccc(C[C@@H](c2nc3ccccc3o2)S(=O)(=O)Nc2ccc(F)cc2)cc1", "values": [{"measurement": "Ki", "setting": "protein: Tyrosine-protein phosphatase non-receptor type 1, PDB entry 4i8n", "value": "35 µM (active)"}]}
{"smiles": "O=c1[nH]c(=O)n([C@@H]2O[C@H](CO)[C@@H](O)[C@H](O)[C@H]2O)cc1I", "values": [{"measurement": "Ki", "setting": "protein: Glycogen phosphorylase, muscle form, PDB entry 3t3h", "value": "1.94 µM (active)"}]}
{"smiles": "O=c1[nH]c(=O)n([C@@H]2O[C@H](CO)[C@@H](O)[C@H](O)[C@H]2O)cc1Cl", "values": [{"measurement": "Ki", "setting": "protein: Glycogen phosphorylase, muscle form, PDB entry 3t3e", "value": "1.02 µM (active)"}]}
{"smiles": "O=c1[nH]c(=O)n([C@@H]2O[C@H](CO)[C@@H](O)[C@H](O)[C@H]2O)cc1C(F)(F)F", "values": [{"measurement": "Ki", "setting": "protein: Glycogen phosphorylase, muscle form, PDB entry 3t3i", "value": "17 µM (active)"}]}
{"smiles": "O=c1[nH]c(=O)n([C@@H]2O[C@H](CO)[C@@H](O)[C@H](O)[C@H]2O)cc1Br", "values": [{"measurement": "Ki", "setting": "protein: Glycogen phosphorylase, muscle form, PDB entry 3t3g", "value": "3.27 µM (active)"}]}
{"smiles": "OC[C@@H]1[C@@H](O)[C@H](O)[C@@H](O)[C@@H]1NCC1CCCCC1", "values": [{"measurement": "Ki", "setting": "protein: Raucaffricine Glucosidase, PDB entry 3zj6", "value": "0.22 µM (active)"}]}
{"smiles": "COCCCC[C@@H](NOCCN)c1ccc(C(F)(F)F)cc1", "values": [{"measurement": "Ki", "setting": "protein: Transporter(delta13 mutant), PDB entry 4mm9", "value": "2.07 µM (active)"}]}
{"smiles": "O=[N+]([O-])c1ccccc1S[C@@H]1O[C@H](CO)[C@H](O)[C@H](O)[C@H]1O", "values": [{"measurement": "Ki", "setting": "protein: Putative lipoprotein BT2192, PDB entry 4ozo", "value": "147 µM (active)"}]}
{"smiles": "COc1cc2c(c(OC)c1)[C@@H]1[C@H]3CCC[C@@H](C(=O)N1CC2)N3C(=O)C(=O)c1cc(OC)c(OC)c(OC)c1", "values": [{"measurement": "Ki", "setting": "protein: Peptidyl-prolyl cis-trans isomerase FKBP5 (A19T mutation), PDB entry 4jfi", "value": "18.1 µM (active)"}]}
{"smiles": "COc1cc(Cc2cnc(N)nc2N)cc(/C=C/C(=O)N2NCc3ccccc3[C@@H]2c2ccccc2)c1OC", "values": [{"measurement": "Ki", "setting": "protein: Dihydrofolate reductase, PDB entry 4elb", "value": "0.005 µM (active)"}]}
{"smiles": "COc1cc(Cc2cnc(N)nc2N)cc(/C=C/C(=O)N2N=Cc3ccccc3[C@@H]2C(C)C)c1OC", "values": [{"measurement": "Ki", "setting": "protein: Dihydrofolate reductase, PDB entry 4ele", "value": "0.0132 µM (active)"}]}
{"smiles": "COc1cc(Cc2cnc(N)nc2N)cc(/C=C/C(=O)N2NCc3ccccc3[C@H]2CC(C)C)c1OC", "values": [{"measurement": "Ki", "setting": "protein: Dihydrofolate reductase, PDB entry 4elh", "value": "0.0082 µM (active)"}]}
{"smiles": "COc1cc(Cc2cnc(N)nc2N)cc(/C=C/C(=O)N2NCc3ccccc3[C@@H]2CC(C)C)c1OC", "values": [{"measurement": "Ki", "setting": "protein: Dihydrofolate reductase, PDB entry 4elg", "value": "0.0069 µM (active)"}]}
{"smiles": "COc1cc(Cc2cnc(N)nc2N)cc(/C=C/C(=O)N2NCc3ccccc3[C@@H]2CCC(F)(F)F)c1OC", "values": [{"measurement": "Ki", "setting": "protein: Dihydrofolate reductase, PDB entry 4elf", "value": "0.0094 µM (active)"}]}
{"smiles": "CCCCCCCCCCCCCB(O)O", "values": [{"measurement": "Ki", "setting": "protein: Acyl-homoserine lactone acylase PvdQ subunit beta, PDB entry 4m1j", "value": "0.0002 µM (active)"}]}
{"smiles": "Cc1cc(N)ccc1O", "values": [{"measurement": "Ki", "setting": "protein: PDE10A2, PDB entry 4llp", "value": "16 µM (active)"}]}
{"smiles": "O=C(O)c1ccccc1C(=O)NCc1c(Cl)cccc1Sc1ccc(Cl)cc1Cl", "values": [{"measurement": "Ki", "setting": "protein: Dehydrosqualene synthase, PDB entry 3tfp", "value": "0.34 µM (active)"}]}
